Data reported in PubChem BioAssay (EPA / NIEHS).
Inconclusive results are not listed. The source made the active and inactive calls. Rule for the calls: active = hit-call score of the fitted dose curve at least 0.9, where 1 is the maximum; inconclusive = response in the unintended direction; inactive = score below 0.9.

biological target: rat Adrenergic, Alpha 1, Non-selective Receptor (Adra1), Adra1a (gene 29412) (UniProt P43140); assay: NVS_GPCR_rAdra1_NonSelective: NovaScreen (NVS) G Protein-Coupled Receptor Assay for rat Adrenergic, Alpha 1, Non-selective Receptor (Adra1) (AID 2283289)
Sequence (P43140 whole entry, looked up): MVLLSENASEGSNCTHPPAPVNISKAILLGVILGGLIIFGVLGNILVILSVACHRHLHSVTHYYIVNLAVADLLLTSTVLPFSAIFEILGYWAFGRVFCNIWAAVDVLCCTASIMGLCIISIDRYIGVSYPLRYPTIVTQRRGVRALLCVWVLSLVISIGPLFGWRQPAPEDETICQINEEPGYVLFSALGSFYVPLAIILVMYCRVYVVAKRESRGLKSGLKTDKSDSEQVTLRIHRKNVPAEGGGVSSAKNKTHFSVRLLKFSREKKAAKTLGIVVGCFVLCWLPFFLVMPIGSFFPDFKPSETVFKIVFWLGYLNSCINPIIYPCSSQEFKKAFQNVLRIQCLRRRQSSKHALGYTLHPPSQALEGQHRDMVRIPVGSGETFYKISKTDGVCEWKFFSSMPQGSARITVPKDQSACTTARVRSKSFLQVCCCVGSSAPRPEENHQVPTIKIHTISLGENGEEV
In short: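 Chemicals first screened in duplicate at 25 uM, then actives tested in concentration series up to 50 uM. Binding measured as displacement of radioligand from rat forebrain membrane receptors, 1 h, filtration with scintillation readout; DMSO baseline.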

SMILES | outcome | AC50
Oc1ccc2c(c1)OC[C@@H](N1CCC(O)(c3ccc(F)cc3)CC1)[C@H]2O | inactive | 
CN1CCN(Cc2cc(-c3ccc4[nH]c(=O)oc4c3)co2)[C@@H](c2ccc(F)cc2)C1 |  | 8.23 µM (active)
CCCCC(CC)COC(=O)CC(C(=O)OCC(CC)CCCC)S(=O)(=O)O (stereo unspecified) |  | 17 µM (active)
NC(=O)Cn1c(=O)cc(CCN2CCN(c3nccc4sccc34)CC2)c2ccc(F)cc21 |  | 0.0868 µM (active)

biological target: human Opioid Receptor Mu (Opiate Mu), OPRM1 (gene 4988) (UniProt P35372); assay: NVS_GPCR_hOpiate_mu: NovaScreen (NVS) G Protein-Coupled Receptor Assay for human Opioid Receptor Mu (Opiate Mu) (AID 2283290);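 note: hits lower bound tracer signal versus DMSO meaning displacement of the ligand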
Sequence (P35372 whole entry, looked up): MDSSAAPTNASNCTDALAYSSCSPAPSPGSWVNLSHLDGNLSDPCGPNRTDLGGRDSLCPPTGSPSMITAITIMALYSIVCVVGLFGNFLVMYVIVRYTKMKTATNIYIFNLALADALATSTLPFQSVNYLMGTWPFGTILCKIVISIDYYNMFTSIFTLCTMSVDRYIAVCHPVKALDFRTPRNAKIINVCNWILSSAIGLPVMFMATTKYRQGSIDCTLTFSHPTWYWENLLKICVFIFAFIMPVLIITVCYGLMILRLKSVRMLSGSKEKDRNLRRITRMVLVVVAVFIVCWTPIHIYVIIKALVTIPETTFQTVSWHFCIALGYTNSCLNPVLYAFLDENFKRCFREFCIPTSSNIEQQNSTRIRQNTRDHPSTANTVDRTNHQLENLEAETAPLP
In short: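 Primary screen in duplicate at 25 uM, with actives followed in concentration series. CHO-derived receptor membranes, cell-free; bound radioligand read by scintillation counting after filtration at 2.5 h, decrease scored against DMSO.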

SMILES | outcome | AC50
CC=Cc1ccc(O)c(OC)c1 | inactive | 
Nc1nc(N)c2nc(CNc3ccc(C(=O)N[C@@H](CCC(=O)O)C(=O)O)cc3)cnc2n1 |  | 5.21 µM (active)
Oc1ccc2c(c1)OC[C@@H](N1CCC(O)(c3ccc(F)cc3)CC1)[C@H]2O | inactive | 
CC1=C(/C=C/C(C)=C/C=C/C(C)=C/CO)C(C)(C)CCC1 | inactive | 
Oc1ccc2ccccc2c1N=Nc1ccccc1 |  | 37.4 µM (active)
CN1CCN(Cc2cc(-c3ccc4[nH]c(=O)oc4c3)co2)[C@@H](c2ccc(F)cc2)C1 |  | 22 µM (active)
O=C(N[C@@H](Cc1ccccc1)[C@@H](O)C(=O)N1C[C@@H](O)[C@@H](O)C1)c1cc2cc(Cl)ccc2[nH]1 |  | 4.96 µM (active)
CCCCC(CC)COC(=O)CC(C(=O)OCC(CC)CCCC)S(=O)(=O)O (stereo unspecified) |  | 14.8 µM (active)
CCc1c(C(=O)NN2CCCCC2)nn(-c2ccc(Cl)cc2Cl)c1-c1ccc(Br)cc1 | inactive | 
CCOC(=O)CCC(=O)OCC | inactive | 

biological target: guinea pig Bradykinin Receptor B2 (BK2), BDKRB2 (gene 100135486) (UniProt O70526); assay: NVS_GPCR_gBK2: NovaScreen (NVS) G Protein-Coupled Receptor Assay for guinea pig Bradykinin Receptor B2 (BK2) (AID 2283292)
Sequence (O70526 whole entry, looked up): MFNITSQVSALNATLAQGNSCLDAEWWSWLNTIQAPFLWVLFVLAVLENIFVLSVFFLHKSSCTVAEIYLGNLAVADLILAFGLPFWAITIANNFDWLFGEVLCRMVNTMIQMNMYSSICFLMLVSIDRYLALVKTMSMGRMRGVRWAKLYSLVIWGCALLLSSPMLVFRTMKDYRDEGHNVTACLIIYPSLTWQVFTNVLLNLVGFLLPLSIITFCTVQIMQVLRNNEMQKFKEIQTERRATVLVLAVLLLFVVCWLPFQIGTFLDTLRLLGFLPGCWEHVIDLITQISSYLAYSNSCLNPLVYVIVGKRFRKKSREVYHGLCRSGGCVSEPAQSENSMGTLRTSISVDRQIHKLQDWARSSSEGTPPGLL
In short: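 Guinea pig ileum membrane preparation incubated 1 h with radioligand and test chemical; bound counts measured after filtration. Primary duplicate screening at 25 uM, then singleton concentration series with a 50 uM top dose; DMSO as baseline.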

SMILES | outcome
COc1cc(C=O)ccc1O | inactive
CCCCCCCCCCC | inactive
NCCO | inactive

biological target: mouse Cholecystokinin, CCK2 Receptor (CCKB), Cckbr (gene 12426) (UniProt P56481); assay: NVS_GPCR_mCKKBCentral: NovaScreen (NVS) G Protein-Coupled Receptor Assay for mouse Cholecystokinin, CCK2 Receptor (CCKB) (AID 2283293)
Sequence (P56481 whole entry, looked up): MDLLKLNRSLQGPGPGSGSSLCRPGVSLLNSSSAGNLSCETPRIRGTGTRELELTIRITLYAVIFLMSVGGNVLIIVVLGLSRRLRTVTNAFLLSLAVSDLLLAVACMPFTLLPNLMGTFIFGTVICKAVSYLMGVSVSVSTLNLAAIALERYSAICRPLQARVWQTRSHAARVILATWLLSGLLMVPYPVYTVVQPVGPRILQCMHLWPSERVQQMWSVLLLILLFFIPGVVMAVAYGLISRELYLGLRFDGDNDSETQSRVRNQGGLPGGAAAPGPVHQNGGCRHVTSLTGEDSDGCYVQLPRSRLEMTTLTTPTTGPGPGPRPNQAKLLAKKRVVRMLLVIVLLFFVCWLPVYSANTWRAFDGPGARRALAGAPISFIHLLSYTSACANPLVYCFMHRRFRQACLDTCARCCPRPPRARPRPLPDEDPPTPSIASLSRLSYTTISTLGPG
In short: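 Mouse forebrain membrane preparation incubated 2 h with chemical and radioligand; bound radioactivity counted after filtration. Single-concentration duplicate screen at 25 uM, then concentration series to 50 uM max for hits, DMSO as baseline.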

SMILES | AC50
CCCCc1ccc2c(n1)[C@@H](c1ccc(OC)cc1C[C@H](C)C(=O)O)[C@H](C(=O)O)[C@H]2c1ccc2c(c1)OCO2 | 20 µM (active)
COc1ccc(S(=O)(=O)N2C(=O)[C@@](c3ccccc3OC)(N3C[C@H](O)C[C@H]3C(=O)N(C)C)c3cc(Cl)ccc32)c(OC)c1 | 25 µM (active)
O=C(N[C@@H](Cc1ccccc1)[C@@H](O)C(=O)N1C[C@@H](O)[C@@H](O)C1)c1cc2cc(Cl)ccc2[nH]1 | 8.74 µM (active)

biological target: guinea pig Serotonin, 5-Hydroxytryptamine Receptor 4 (5HT4), HTR4 (gene 100135548) (UniProt O70528); assay: NVS_GPCR_g5HT4: NovaScreen (NVS) G Protein-Coupled Receptor Assay for guinea pig Serotonin, 5-Hydroxytryptamine Receptor 4 (5HT4) (AID 2283294)
Sequence (O70528 whole entry, looked up): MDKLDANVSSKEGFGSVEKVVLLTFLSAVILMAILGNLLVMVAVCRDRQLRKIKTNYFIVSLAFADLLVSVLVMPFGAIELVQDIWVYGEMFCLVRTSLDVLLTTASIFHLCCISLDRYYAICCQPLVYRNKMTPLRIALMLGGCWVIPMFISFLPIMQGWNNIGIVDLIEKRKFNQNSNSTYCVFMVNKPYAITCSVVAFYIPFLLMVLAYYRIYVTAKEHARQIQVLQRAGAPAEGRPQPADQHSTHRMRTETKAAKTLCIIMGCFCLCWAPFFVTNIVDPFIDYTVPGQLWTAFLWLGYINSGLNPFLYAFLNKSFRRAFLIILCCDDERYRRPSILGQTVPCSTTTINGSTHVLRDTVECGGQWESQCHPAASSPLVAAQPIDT
In short: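 Compounds first screened in duplicate at 25 uM, actives followed up in concentration series. Binding measured as displacement of specific radioligand from guinea pig striatal membranes, 1 h, filter-based scintillation read-out versus DMSO baseline.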

SMILES | outcome | AC50
Oc1ccc2c(c1)OC[C@@H](N1CCC(O)(c3ccc(F)cc3)CC1)[C@H]2O | inactive | 
Cc1nc(C)nc(N2C[C@@H](C)N(c3ccnc([C@@H](C)O)n3)[C@@H](C)C2)n1 | inactive | 
CCCCC(CC)COC(=O)CC(C(=O)OCC(CC)CCCC)S(=O)(=O)O (stereo unspecified) |  | 36 µM (active)
COc1cc(S(=O)(=O)O)c(C)cc1N=Nc1c(O)ccc2cc(S(=O)(=O)O)ccc12 |  | 41.9 µM (active)
CCc1c(C(=O)NN2CCCCC2)nn(-c2ccc(Cl)cc2Cl)c1-c1ccc(Br)cc1 | inactive | 
CCCCCCC(=O)OCC | inactive | 
